For 59 compounds, activation results are on record in PubChem BioAssay AID485358 (National Center for Advancing Translational Sciences (NCATS), 2010).

The campaign covered roughly 340,000 compounds. About 1,800 (0.53%) were called active. This is one part of a sample in which actives are shown more often than they occur. A number with no mark means an inactive call.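 How the source made its calls: active means activation over 3 SD above normal in the single-dose calcium agonist read (cut at about 30% in these data); inactive means the rest.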

In the assay the target is D(2) dopamine receptor (Homo sapiens) (UniProt P14416). The assay is described as follows: HTS Assay for Allosteric Agonists of the Human D2 Dopamine Receptor: Primary Screen for Agonists. Further: 0% is about no effect. Particulars: HEK293 T-REx D2 cells, calcium flux agonist mode; at 2 µM; stronger effect = higher value. The text has this: NIH Chemical Genomics Center [NCGC] NIH Molecular Libraries Probe Centers Network [MLPCN] MLPCN Grant: NS064831-01 Assay Submitter (PI): David Sibley Dopamine receptors (DARs) are involved in the etiology and/or therapy of a number of neuropsychiatric and endocrine disorders. For instance, all receptor-based antiparkinsonian drugs work via stimulating the D2 DAR subtype whereas all FDA-approved antipsychotic agents are antagonists of this receptor. […] There are three different types of allosteric modulators that we are seeking, two of which will stimulate or augment receptor signaling, allosteric agonists and potentiators, while the third, allosteric antagonists, will attenuate receptor signaling. The present primary screening assay measures compound agonism by tracking calcium flux in a […], inducible Hek293 Trex D2 cell line.
Chain of D(2) dopamine receptor (Homo sapiens) (P14416 whole entry, looked up): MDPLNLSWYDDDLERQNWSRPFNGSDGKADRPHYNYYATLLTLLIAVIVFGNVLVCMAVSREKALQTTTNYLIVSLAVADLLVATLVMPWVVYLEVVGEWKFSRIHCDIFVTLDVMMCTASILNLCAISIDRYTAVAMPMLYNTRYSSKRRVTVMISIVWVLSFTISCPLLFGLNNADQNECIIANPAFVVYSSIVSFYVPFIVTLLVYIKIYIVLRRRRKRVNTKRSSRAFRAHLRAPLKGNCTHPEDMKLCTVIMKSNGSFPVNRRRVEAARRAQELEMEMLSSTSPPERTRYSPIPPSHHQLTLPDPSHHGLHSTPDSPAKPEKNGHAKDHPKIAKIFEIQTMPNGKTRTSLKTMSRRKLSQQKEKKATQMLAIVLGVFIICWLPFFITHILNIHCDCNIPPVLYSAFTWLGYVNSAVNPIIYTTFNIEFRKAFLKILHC
Freshly passaged cells are plated in 1536 well black, clear bottom plates at a density of 4000 cells/well in 3 ul of complete media containing 1x tetracycline inducer. After an overnight incubation at […] in 5% CO2, cells are loaded with 2 ul of the no wash Calcium Assay Kit (ABD Bioquest) and incubated at room temperature for 30 to 90 minutes. Agonist read: A 10 cycle (1 second/cycle) baseline measurement is taken and then the FDSS online 1536 pintool delivers 23 nl of compound library (as well as dopamine controls) to the plate. The plate is measured for kinetically at 1 cycle/sec for 180 seconds and is considered to be the agonist portion of the assay (eg, compounds which activate a positive calcium response during this portion are flagged as potential agonists). Following the 180 second read, 1 ul of either an EC20 (positive modulation assay) or EC80 (negative modulation assay) is delivered by an onboard pipette head. Measurements are taken kinetically for an additional 180 seconds.
For the compound `O=C1Nc2ccccc2/C1=C/c1ccnc2ccccc12`, the activation was 1.57%. Then `CNC(=S)N1CCN(c2ccccn2)CC1`, with 2.09%; and `O=C(CCN1CCN(C/C=C/c2ccccc2)CC1)Nc1ccccc1Cl`, with 76% (active). Then `CCN1CCN(CCCNC(=O)c2ccc3c(c2)sc2nc(-c4ccc(OC)cc4)cn23)CC1`, with 1.86%; and `CCOC(=O)c1c(C)[nH]c(C)c1S(=O)(=O)NCC(=O)NCc1cccc(C)c1`, with 0.112%; and `OC(COCC1COc2ccccc2O1)CN1CCN(c2ccc(F)cc2)CC1` (centres undefined), with 8.89%. With `C=Cc1ccc(Cn2c(C(=O)OC)cc3sc(C)cc32)cc1`, the activation is 0.446%. Regarding `COc1ccccc1Cc1nc2ccccc2nc1SCC(=O)N1CCCc2ccccc21`, the activation is 1.06%. Under `O=C(CN1CCCCCC1)Nc1ccc(S(=O)(=O)N2CCCCC2)cc1` stands -2.81%; under `COc1cccc(CNC(=O)C(=O)NCC(c2cccs2)S(=O)(=O)c2ccccc2)c1` (centres undefined), 17.6%. Then `O=C(CN1CCN(C(=O)c2ccco2)CC1)Nc1ccc(Cl)c(C(F)(F)F)c1`, with -0.254%; and `Cn1c(CCN2CCCCCC2)nc2cc(NC(=O)Nc3ccccc3)ccc21`, with 1.58%. Turning to `CC(=O)N1CCCc2cc(S(=O)(=O)Nc3ccc(Cl)cc3F)ccc21`, the activation was 0.983%. Then `CCCCc1nn2c(=O)cc(COC(=O)c3ccc(NC(=O)c4ccccc4C)cc3)nc2s1`, with 8.52%; and `Cc1cc(C)cc(NC(=O)CSc2nc3nccnc3c(=O)n2CCc2c[nH]c3ccccc23)c1`, with 0.038%. `Cc1cccc(S(=O)(=O)c2cn(Cc3ccccc3)c3cc(N4CCOCC4)c(F)cc3c2=O)c1`: the activation is -0.108%. On to `Cc1c(NC(=O)c2cc(=O)c3ccccc3o2)c(=O)n(-c2ccccc2)n1C`, for which the activation was 0.0233%. Turning to `O=C(COC(=O)CCc1ccc(S(=O)(=O)N2CCOCC2)cc1)Nc1cccc(Cl)c1`, the activation is 1.09%. For `CCOc1cccc(CC(=O)N2CCc3c([nH]c4ccccc34)C2c2ccc(F)cc2)c1OCC` (centres undefined), the activation is -0.484%. Under `CC1CCN(CC(O)COc2ccc(C(=O)c3ccccc3)cc2)CC1` (centres undefined) stands -0.0837%; under `COc1ccc(NC(=O)CN2CCCN(Cc3ccccc3)S2(=O)=O)cc1`, -1.11%; under `O=C(c1c(Cl)cccc1Cl)N1CCN(c2cccc3[nH]ccc23)CC1`, 41.5% (active). Under `Cn1c(=O)c2sccc2n2c(CCC(=O)NCc3ccccc3Cl)nnc12` stands -0.258%.

In the case of `CCOc1ccccc1N(CC)C(=O)c1cc2ccc3cccnc3c2[nH]1`, the activation was 0.0244%. Then `O=C(CNS(=O)(=O)c1ccccc1)N1CCN(C(=O)c2ccco2)CC1`, with 0.7%; and `COC(=O)c1ccc(Cn2c(SCC(=O)N(C)c3ccccc3)nc3ccccc32)cc1`, with 0.816%. Consider `COc1ccc(-c2nn3c(=O)cc(CN4CCN(C(=O)c5ccc(OC)c(OC)c5)CC4)nc3s2)cc1`, for which the activation is 0.0582%. As to `COc1ccc(-n2c(=O)c3sc4ccccc4c3n(CC(=O)Nc3cccc(C)c3)c2=O)cc1`, the activation was 1.94%.

In the case of `CCc1ccc2oc(-c3ccc(N)cc3)nc2c1`, the activation was 0.79%. Then `Cc1ccc(CN2CCN(c3ncccn3)CC2)c(C)c1`, with 71.3% (active); and `CCOc1ccc(N(Cc2ccccc2)C(=O)c2nc(S(C)(=O)=O)ncc2Cl)cc1`, with 10%. Under `COc1cc(NC(=O)c2nn(-c3ccc(C)cc3)c(=O)c3c2c2ccccc2n3C)cc(OC)c1OC` stands -0.5%; under `COC(=O)c1ccc(-c2nc3cc(NC(C)=O)ccc3o2)cc1`, -2.97%.

In the case of `CCS(=O)(=O)N1CCC(C(=O)N2CCN(c3ccccc3)CC2)CC1`, the activation was 4.45%.

As to `CCc1ccccc1NC(=O)Cc1ccc(NC(=O)N2CCCCc3ccccc32)cc1`, the activation was 0.173%.

Regarding `CCn1cc(C(=O)N2CCN(C3CCCCC3)CC2)c2cc(OC)c(OC)cc2c1=O`, the activation is 0.186%.

As for `O=C(COc1coc(CN2CCN(c3ccccc3)CC2)cc1=O)N1CCc2ccccc21`, the activation is -0.514%. On to `O=C(CC1NCCc2ccccc21)Nc1cccc(Cl)c1` (centres undefined), for which the activation is 35.2% (active).

For the compound `CCCCOc1ccc(CN2C(=O)C(=O)c3cc(Br)cc(C)c32)cc1OC`, the activation is -0.896%. On to `CCOc1cc(-c2cc(-c3ccc(NC(C)=O)cc3)nc(N)c2C#N)ccc1O`, for which the activation is 0.571%. Under `CCc1ccc(NC(=O)C(C)OC(=O)/C=C/c2cccc([N+](=O)[O-])c2)cc1` (centres undefined) stands -0.67%. Under `C=CCSc1nc2c(c(=O)[nH]c(=O)n2C)n1Cc1ccccc1` stands -0.578%; under `O=C(CN1CCN(c2ccccn2)CC1)NC1CCCCC1`, 67.6% (active). Under `Cc1ccc(N2CCN(C(=O)CCc3c(C)nc4c(c3C)c(=O)n(C)c(=O)n4C)CC2)c(C)c1` stands -0.245%. For the compound `CCOC(=O)CC1C(=O)NCCN1c1nc2c(C)cccn2c(=O)c1/C=C1\SC(=S)N(C(C)CC)C1=O` (centres undefined), the activation is 61.9% (active). Regarding `O=C(NC1CC(=O)N(c2ccc(F)cc2)C1)C1CCCCC1` (centres undefined), the activation was 1.31%. For the compound `Cc1ccc(CN2C(=O)N/C(=C/c3cc(C)n(-c4ccccn4)c3C)C2=O)cc1`, the activation was -1.58%. Take `Cc1cc2nc3c(=O)n(Cc4ccccc4)c(=O)[nH]c3nc2cc1N`: the activation was 64.2% (active). For the compound `CCn1c(=O)n(CC)c2cc(N3CCCC3)c(NC(=O)c3ccccc3Br)cc21`, the activation was 36.9% (active).

With `CS(=O)(=O)c1ccc(Cl)c(NC(=O)COC(=O)c2cccc(S(=O)(=O)N3CCCC3)c2)c1`, the activation is -0.318%. On to `O=c1cc(CCl)nc2scc(-c3ccccc3)n12`, for which the activation is 39.4% (active). Turning to `CCn1c2ccccc2c2nnc(SCC(=O)O)nc21`, the activation was -0.808%. Then `COc1cc(NC(=O)c2nc3ccccc3nc2C)cc(OC)c1OC`, with 0.0893%. Consider `COc1cccc(NC(=O)C2CCCN(c3ncnc4c3nc3n4CCCCC3)C2)c1` (centres undefined), for which the activation was 60.2% (active).

`Cc1ccc(CN2CCN(/N=C/c3cccnc3)CC2)c(C)c1`: the activation is -0.239%. Take `O=C(c1ccc(Cl)cc1)c1ccc(OCC(O)CN2CCCCC2)cc1` (centres undefined): the activation is 0.406%. Take `COc1ccc(OC)c2sc(N3CCN(C(=O)C4COc5ccccc5O4)CC3)nc12` (centres undefined): the activation is -0.0345%. Then `O=C(OCc1nc2ccccc2[nH]1)C1CCCCC1`, with 41.5% (active); and `Cc1n[nH]c(C)c1S(=O)(=O)N1CCCC(C(=O)NCC2COc3ccccc3O2)C1` (centres undefined), with 57.1% (active).
